Screens deposited in PubChem by SRMLSC.
NADH coupling – inhibition of NAD/NADH coupling enzymes, library profiling. AID 774. coupled PK/LDH NADH assays, four targets. IC50, µM (series often up to 10 µM), without a hit: at the top dose inhibition. actives 0.02% (n = 65,000);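 active = single-dose screening hits from any of four coupled enzyme assays that gave an IC50 when retested across doses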;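 also: the DPM-DC format reads NADH fluorescence rather than 340 nm absorbance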
Spn MK inh – blocks S. pneumoniae mevalonate kinase | purified MK, PK/LDH-coupled NADH absorbance 340 nm | inhibition, % at 10 µM | actives 0.48% (n = 65,000) | AID 555;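 active = ranked among the strongest by inhibition in the single 10 µM screen, a fixed top-ranked set picked for dose follow-up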
Fluor 339 460 – intrinsic fluorescence of library compounds, ex339/em460 – biochemical, MLSMR library, data from DPM-DC assay, artefact control, profiling panel; actives 5.5% (n = 65,000); compound autofluorescence, ex339/em460 nm, NADH buffer; active compounds read high; 1 = no-compound wells, NADH background; fluorescence fold increase at 10 µM;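 active = at 10 µM, mean starting fluorescence two-fold or more over control wells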;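 also: signal is the first read of a kinetic run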
PMK inhibit – blocks S. pneumoniae phosphomevalonate kinase; purified PMK, PK/LDH-coupled NADH absorbance 340 nm; inhibition, % at 10 µM; actives 0.49% (n = 65,000);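 active = top-ranked compounds by inhibition in the single 10 µM screen, taking a fixed number of the strongest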;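 also: 0% = full reaction with DMSO carrier and 100% = background rate without enzyme reaction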
DPM-DC inhibit – blocks S. pneumoniae diphosphomevalonate decarboxylase | purified DPM-DC, PK/LDH coupled NADH fluorescence | calls only at 10 µM | actives 0.49% (n = 65,000);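 active = the 320 compounds with the highest percent inhibition in the single-dose primary screen, excluding strongly autofluorescent ones, cut at about 32% in these data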;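 also: kinetic rate of NADH fluorescence loss reporting ADP formed by the decarboxylase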
Abs 340nm – compounds absorbing at 340 nm. compound absorbance at 340 nm, fold over control. AID 708. fold change at 10 µM. 65,000 tested, under 10 active;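 active = at 10 µM dose, initial 340 nm absorbance at least 2 fold that of control wells; inactive = change under 2 fold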;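 also: initial absorbance extrapolated from kinetic A340 decline of NADH oxidation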
An asterisk follows results filed as active; i = inactive; / = not tested or not shown; + = active, no number. An excerpt weighted towards active compounds, which were near 6.3% of everything screened.

SMILES	NADH coupling	Spn MK inh	Fluor 339 460	PMK inhibit	DPM-DC inhibit	Abs 340nm
COc1ccc(CNC(=O)CSc2nnnn2-c2ccc(O)cc2)cc1	3%	9	1.1	0	i	1
COc1ccccc1CNc1nc2nc(C)cc(=O)n2[nH]1	9%	13	1.1	10	i	1
CCOC(=O)c1nc(-c2ccccc2)oc1N(C)C	5%	0	4.9*	9	/	1.1
COc1ccc(NC(=O)c2nnn(Cc3ccc(SC)cc3)c2N)c(OC)c1	29%	11	1.5	0	+	1.1
Cc1ccc(CS(=O)(=O)CCC(=O)NCCCOC(C)C)cc1	7%	0	1.2	20	i	1
CC(NC(=O)OC(C)(C)C)C(=O)Oc1ccc2ccc(=O)oc2c1 (configuration not stated)	3%	6	2.3*	0	/	1
COc1cccc(/C=N/n2c(SC)nnc2-c2ccccc2)c1OC	1%	1	2.1*	0	/	1.1
COc1ccc(NC(=O)c2cc3cc(OC)ccc3oc2=N)cc1	0%	0	1.1	0	i	1
O=C(Nc1ccon1)c1cccc(S(=O)(=O)N2CCCC2)c1	1%	7	1	2	i	1
COc1ccc(-c2csc(N3CCN(C(=O)c4ccco4)CC3)n2)cc1	1%	2	1.1	0	i	1
CSc1nnc(-c2cnccn2)n1CCCN1CCCC1=O	0%	0	1.1	1	i	1
Cc1ccc(-c2nn3c(C)nnc3s2)cc1NCc1c(F)cccc1Cl	14%	6	2.3*	6	i	1.1
N=c1c(C(=O)NC2CCCC2)cc2c(=O)n3ccccc3nc2n1CCN1CCOCC1	5%	10	1.9	0	/	1.1
C/C=C/C=[N+](\[O-])C(C)/C(=N/O)c1ccc(F)cc1 (configuration not stated)	7%	0	0.98	18	i	0.98
O=c1c2ccccc2ncn1Cc1nc2ccccc2s1	2%	7	1.1	0	i	1.1
CCCCN(C)C(=O)c1c[nH]c2ccc(S(=O)(=O)N3CCOCC3)cc2c1=O	4%	0	2.2*	8	/	1.1
CC(C)Cc1nc(N2CCOCC2)c(C#N)c2c1COC(C)(C)C2	7%	14	2.4*	0	/	1.1
Cc1cc(-c2cccs2)n[nH]1	1%	0	1.1	0	i	1.1
O=C(NCc1ccco1)c1ccc(=O)oc1	1%	0	1	3	i	1.2
O=C(CN1C(=O)c2cccc3cccc1c23)N1CCN(Cc2ccc3c(c2)OCO3)CC1	7%	8	2*	3	i	1.1
O=C(Cn1cnc2c(cnn2-c2ccc(F)cc2)c1=O)NCC1CCCO1 (configuration not stated)	8%	4	1.1	20	i	0.97
Cc1ccc2oc(=O)cc(CN3CCOCC3)c2c1	6%	5	1.1	13	i	1
CCCCNC(=O)CSc1nc2ccc(N3CCOCC3)cc2c(=O)n1CCc1ccccc1	10%	10	2.3*	10	i	1
CCOc1cc(N2CCOCC2)c(OCC)cc1NC(=O)CN1CCc2ccccc2C1	25%	73*	1.1	2	i	1.1
COC(=O)c1cc2c(=O)n3ccccc3nc2n(C(C)C)c1=N	2%	4	3.9*	0	/	1
Cc1ccccc1NC(=O)c1nc[nH]c1C(=O)NCc1ccccc1	4%	6	1.1	4	i	1
COc1cc(-c2nnc(-c3ccco3)o2)ccc1OCc1ccccc1	11%	11	3.6*	10	/	1.1
Cc1ccc(S(=O)(=O)c2nc(S(C)(=O)=O)sc2NCC2CCCO2)cc1 (configuration not stated)	4%	7	2.1*	0	/	1.1
O=C(Nc1ccc(F)cc1)N1CCC(c2nc3c(nnn3Cc3cccc(Cl)c3)c(=O)[nH]2)CC1	22%	49*	0.97	9	i	1
